The entries come from a sample that favours hits as a whole.
LmPK inh = inhibitors of Leishmania mexicana pyruvate kinase | Q27686 | purified LmPK, Kinase-Glo ATP luminescence, 1 h | Potency, µM (doses to about 57.5 µM), inactives show at the highest dose activity change, negative = inhibition, hits mostly inhibitors | 0.37% of 290,000 active | AID 1721; note: potency is the fitted concentration of half-maximal effect; % is set by controls: 0 for no effect and ±100 for the full control effect
Target sequence (Q27686 whole entry, looked up): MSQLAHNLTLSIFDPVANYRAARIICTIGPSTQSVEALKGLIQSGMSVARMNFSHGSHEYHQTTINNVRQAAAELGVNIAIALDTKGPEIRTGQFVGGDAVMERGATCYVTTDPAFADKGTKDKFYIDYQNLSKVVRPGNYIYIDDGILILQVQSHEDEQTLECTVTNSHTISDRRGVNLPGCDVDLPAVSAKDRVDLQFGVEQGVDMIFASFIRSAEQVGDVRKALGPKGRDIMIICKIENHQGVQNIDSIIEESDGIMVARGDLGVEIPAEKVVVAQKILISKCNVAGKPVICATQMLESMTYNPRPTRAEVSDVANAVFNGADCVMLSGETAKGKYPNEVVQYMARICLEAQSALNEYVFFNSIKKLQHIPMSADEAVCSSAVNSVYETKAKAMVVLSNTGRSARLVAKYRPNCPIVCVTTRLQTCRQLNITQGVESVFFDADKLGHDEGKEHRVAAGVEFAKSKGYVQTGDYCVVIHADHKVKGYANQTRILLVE
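Screened at intermediate enzyme activity to detect both inhibitors and activators: LmPK at 0.1 nM, with a 0.5 nM enzyme column as activation reference. PEP 0.5 mM, ADP 0.1 mM; ATP detected by luminescence after 1 h.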
FBPA Giardia inh = inhibitors of Giardia lamblia fructose-1,6-bisphosphate aldolase; A8B2U2; purified Giardia FBPA; Potency, µM (titrated, usually from 59.6 µM), for the others: top-dose activity, negative = inhibition, usual class: inhibitors; 0.71% of 290,000 active; AID 2451; note: potency is the fitted concentration of half-maximal effect; % is set by controls: 0 for no effect and ±100 for the full control effect; nearly all actives have a fitted effect of over 55% in size
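40 nM FBPA preincubated 10 min at RT with compound (up to 57.5 uM final), then substrate plus GAPDH/TPI/NAD/arsenate coupling and diaphorase/resazurin added. Fluorescence read after 20 min at RT, 525/598 nm.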
Tb PYK inh = inhibitors of Trypanosoma brucei pyruvate kinase. TbPYK enzyme, Kinase-Glo Plus ATP luminescence, 45 min. 0.12% of 410,000 active. Potency, µM (doses to about 76.8 µM), for inactives: top-dose activity, negative = inhibition, hits mostly inhibitors. Q57TT1; note: potency is the fitted concentration of half-maximal effect; % is set by controls: 0 for no effect and ±100 for the full control effect; nearly all actives have a fitted effect of over 50% in size
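Activity of T. brucei pyruvate kinase was followed by Kinase-Glo Plus luminescence after the enzyme reacted 45 min at room temperature with 130 uM ADP (final) and substrate. Test compounds were added before ADP at multiple concentrations.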
Cycloheximide cs = counter-screen hit for Shiga toxin inhibitors, cycloheximide; max response, %; 12% of 300,000 active; cell reporter, cycloheximide protein synthesis inhibition counterscreen; in the data active = max response mostly above about 13%, no sharp cut-off; inactive = mostly below about 14%; note: read at 38.3 µM for the half of the compounds with a filed dose; 0% is about no effect
Sm TGR block = S. mansoni TGR enzyme inhibition; Q962Y6; purified TGR, DTNB reduction, TNB absorbance 405 nm; Potency, µM (top dose mostly 114 µM), inactives show at the top dose activity change, negative = inhibition, actives largely listed as inhibitors; 3% of 360,000 active; AID 485364; note: potency is the fitted concentration of half-maximal effect; % is set by controls: 0 for no effect and ±100 for the full control effect; nearly all actives have a fitted effect of over 60% in size
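First, TGR (20 nM dispensed) and NADPH were mixed with compound. Second, a 15 min room-temperature incubation followed. Third, further NADPH and then DTNB were added to start the reaction. Finally, TNB absorbance was monitored kinetically.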
Shiga toxin inh = blocks Shiga toxin action in Vero cells; Vero cells, Shiga toxin protein synthesis inhibition reporter; inhibition, % at 38.7 µM; 9.2% of 290,000 active; AID 2315; in the data active = inhibition mostly above about 28%, no sharp cut-off; inactive = mostly below about 43%; note: 0% is about no effect
Starred values were filed as active, the others as inactive; ? = inconclusive; . = no result shown. Unless noted, calls come from the whole dose curve; as a rule, active = well fitted curve in the direction sought with a large enough effect; inconclusive = small, poorly fitted or top-dose-only effect, or another doubt; inactive = no such curve, though single readings can be large; an effect the other way counts as inactive or inconclusive.

SMILES | LmPK inh | FBPA Giardia inh | Tb PYK inh | Cycloheximide cs | Sm TGR block | Shiga toxin inh
O=C(Nc1ccc(Cl)c(Cl)c1)Nc1ccon1 | -8% | -1% | -11% | 18* | -14% | 15
N#CC(C#N)=Cc1cc2ccccc2nc1N1CCCCC1 | 1% | -15% | 5% | 42* | 5µM* | 41*
CCC(C)c1ccc(NC(=O)COC(=O)C2=COCCO2)cc1 (configuration not stated) | -2% | -2% | 5% | 16 | 1% | 21
COc1ccc(CCNC2CC(=O)N(CCc3ccccc3)C2=O)cc1OC (configuration not stated) | 3% | 8% | 2% | -3 | 0% | -11
O=C(O)c1ccc(COc2ccc3c(c2)CCC3)cc1 | -15% | ? | -3% | 25* | 13% | 54*
CSc1ccccc1NC(=O)COc1ccccc1Cl | -1% | 1% | -12% | 51* | 18% | 132
Cc1cc(C)n(-c2cc(-c3ccccc3)nc(C)n2)n1 | -2% | 6% | ? | -1 | 2% | -14
Cc1nnc(SCc2ccccc2F)n1NCc1cccs1 | -10% | 1% | 3% | 24* | -3% | 54
CCOc1ccccc1-c1nc(SCC(=O)c2ccc(OC)c(Br)c2)n[nH]1 | . | . | -3% | . | -3% | .
CN(c1ccc(C(=O)Nc2ccccc2C(F)(F)F)cc1)S(C)(=O)=O | 0% | -8% | 12% | 20 | 4% | 41*
CCOC(=O)n1cnc2nc(N)nc(SC)c21 | . | . | 5% | . | . | .
COC(=O)c1cc2ccsc2n1Cc1cc(=O)n2ccccc2n1 | 2% | -28% | -5% | 28* | 9% | 74*
O=C1C(Cl)=C(N2CCC(C(=O)O)CC2)C(=O)c2ccccc21 | ? | ? | 1% | 1 | -2% | -8
Cc1nnc(NCc2ccc(F)cc2)c2c1nnn2Cc1ccccc1Cl | . | . | -2% | . | 2% | .
c1ccc(-c2cc(N3CCCCCC3)n[nH]2)cc1 | -2% | -26% | ? | 48* | -1% | 151*
CC(C)CS(=O)(=O)C1=NSC2=NC(=O)/C(=C\c3ccc(OC(=O)c4ccco4)cc3)C(=N)N21 | 0% | . | -7% | -2 | -11% | -5
Cc1[nH]c2ccccc2c1/C=N/NC(=O)c1cc(-c2ccccc2)n[nH]1 | 1% | -1% | 5% | 8 | -1% | -5
O=C1C(Cl)=C(Nc2ccccc2O)C(=O)N1CCc1ccccc1 | -2% | -16% | -7% | 30* | 28µM* | 12
N#CC1(C#N)CC(C=O)=C(N)C1(C#N)CC(=O)c1ccc(F)cc1 (configuration not stated) | 4% | ? | -5% | -1 | 20µM* | -11
O=C(Cn1ccc2cc(S(=O)(=O)N3CCCCCC3)ccc21)NCCc1ccc(Cl)cc1 | . | . | 3% | . | 3% | .
O=C(COc1ccc(Cl)cc1)Nc1ccccc1Cl | 1% | -2% | 0% | 49* | 7% | 76*
COC(=O)c1ccc(CN2C(=O)c3ccccc3C2=O)o1 | 0% | 7% | 1% | -3 | -7% | -9
COc1ccc2c(c1)O/C(=C\c1sccc1C)C2=O | -18% | 0% | -2% | 24* | -8% | 123
CC1(C)S[C@@H]2[C@H](NC(=O)C(C(=O)Oc3ccc4c(c3)CCC4)c3ccccc3)C(=O)N2[C@H]1C(=O)O (some centres not stated) | . | . | 1% | . | . | .
COc1cc(C(=O)NCCc2ccc(F)cc2)ccc1OCC(=O)N1CCOCC1 | . | . | 1% | . | -10% | .
O=C1c2ccccc2NC(c2ccccc2Cl)N1N=C1CCCCCC1 (configuration not stated) | -5% | 0% | 0% | 37* | -2% | 89*
O=C(Nc1ccccc1Cl)c1ccc(COc2ccc3c(c2)CCC3)cc1 | 1% | 2% | -8% | 25* | 2% | 60*
Cc1cc2ccccn2c1C(C[N+](=O)[O-])c1ccc(N(C)C)cc1 (configuration not stated) | -3% | ? | -12% | 6 | ? | 28
COc1ccc(O)c(C(=O)c2cnc3nc4ccccc4n3c2)c1 | -2% | -16% | -3% | 2 | -35% | -1
